# Laboratory results reported in the supplement of paper PMC6992640.
# ± gives the standard deviation of the averaged measurements.
# How the values were obtained:
# Assay in all cases: cell viability (% of vehicle); higher = less cytotoxic
# Settings in all cases: 10 µM; 72 h
# HCI01 = system: HCI01 (cells of a triple-negative basal-like breast cancer xenograft)
# HCI03 = system: HCI03 (cells of an ER-positive luminal breast cancer xenograft)
# HCI09 = system: HCI09 (cells of a triple-negative luminal androgen receptor type breast cancer xenograft)
# HCI11 = system: HCI11 (cells of an ER-positive luminal breast cancer xenograft)
# HCI13 = system: HCI13 (cells of an ER-positive luminal breast cancer xenograft)
# HCI16 = system: HCI16 (cells of a triple-negative basal-like breast cancer xenograft)
# UCD52 = system: UCD52 (cells of a triple-negative basal-like breast cancer xenograft)
# WHIM2 = system: WHIM2 (cells of a triple-negative basal-like breast cancer xenograft)
# WHIM30 = system: WHIM30 (cells of a triple-negative basal-like breast cancer xenograft)
# 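Further: PDX cells carrying CMV promoter-driven luciferase, viability read as total photon flux per second by IVIS imaging following D-luciferin, vehicle control 0.1% DMSO.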
SMILES,cell viability (HCI01),cell viability (HCI03),cell viability (HCI09),cell viability (HCI11),cell viability (HCI13),cell viability (HCI16),cell viability (UCD52),cell viability (WHIM2),cell viability (WHIM30)
CC1(C)SC2C(NC(=O)C(N)c3ccccc3)C(=O)N2C1C(=O)O.O.O.O (stereo unspecified) [Ampicillin Trihydrate],138 ± 26,124,94.6 ± 8.1,110,143 ± 7.4,120,82 ± 7.2,103 ± 2.1,95.8 ± 2.6
CN(CCOc1ccc(NS(C)(=O)=O)cc1)CCc1ccc(NS(C)(=O)=O)cc1 [Dofetilide],101.7 ± 0.3,114,94.8 ± 5.2,94.2,97.8 ± 17,89.3,81.6 ± 13,90.2 ± 10,106 ± 5.1
Nc1nc(CC(=O)Nc2ccc(CCNCC(O)c3ccccc3)cc2)cs1 (stereo unspecified) [Mirabegron (YM178)],127 ± 6.3,109,136 ± 51,107,140 ± 13,137,82.2 ± 9.6,97 ± 19,132 ± 4.2
CN(C)C(=N)N=C(N)N.Cl [Metformin HCl],100 ± 14,123,92.5 ± 13,86.2,102 ± 6.9,117,82.2 ± 4.7,91.7 ± 3.1,136 ± 14
CCOC(=O)c1ncn2c1CN(C)C(=O)c1cc(F)ccc1-2 [Flumazenil],114 ± 6.3,106,89.6 ± 18,96.8,93.9 ± 2.9,92.5,118 ± 17,103 ± 7.5,142 ± 15
OC(Cn1cncn1)(Cn1cncn1)c1ccc(F)cc1F [Fluconazole hydrate],116 ± 7.6,109,99.4 ± 25,89.7,138 ± 7.4,101,93.5 ± 5.6,99.1 ± 9.9,127 ± 21
CC(C)OC(=O)OCOP(=O)(COC(C)Cn1cnc2c(N)ncnc21)OCOC(=O)OC(C)C.O=C(O)C=CC(=O)O (stereo unspecified) [Tenofovir Disoproxil Fumarate],106 ± 2.7,130,94.5 ± 7.6,97,51.9 ± 9.2,105,106 ± 12,118 ± 28,136 ± 10
CCOc1ccc2ccccc2c1C(=O)NC1C(=O)N2C1SC(C)(C)C2C(=O)[O-].O.[Na+] (stereo unspecified) [Nafcillin Sodium],107 ± 8.4,139,109 ± 6,110,117 ± 9.9,105,96.1 ± 8.5,101 ± 3.8,140 ± 11
CCOC(=O)C(CCc1ccccc1)NC1CCc2ccccc2N(CC(=O)O)C1=O.Cl (stereo unspecified) [Benazepril HCl],107 ± 11,159,130 ± 41,93.5,196 ± 40,161,130 ± 7.6,107 ± 13,170 ± 22
Cc1ccc(-n2[nH]c(C)c(NN=C3C=CC=C(c4cccc(C(=O)O)c4)C3=O)c2=O)cc1C.NCCO.NCCO [Eltrombopag Olamine],82.7 ± 71,79.3,26.4 ± 4,71,43.8 ± 1.1,119,76.8 ± 6.6,36.8 ± 0.9,104 ± 17
CCn1cc(C(=O)O)c(=O)c2cc(F)c(N3CCN(C)CC3)cc21.CS(=O)(=O)O [Pefloxacin Mesylate],92.2 ± 33,137,105.3 ± 0.55,103,160 ± 5.2,153,113 ± 2.6,80.5 ± 16,144 ± 11
COc1ccnc(C[S+]([O-])c2nc3cc(OC(F)F)ccc3[nH]2)c1OC (stereo unspecified) [Pantoprazole],123 ± 15,133,102 ± 2.6,103,97.1 ± 2.1,108,130 ± 5.1,100 ± 7.9,130 ± 7.3
C#C[C@]1(O)CC[C@H]2[C@@H]3CCC4=CCCC[C@@H]4[C@H]3C(=C)C[C@@]21CC [Desogestrel],94.9 ± 2.5,146,81 ± 11,87.2,41.5 ± 5.2,97.5,74.4 ± 2,64.2 ± 39,71.8 ± 53
CC1OC(n2cc(F)c(=O)[nH]c2=O)C(O)C1O (stereo unspecified) [Doxifluridine],67.1 ± 35,152,89.8 ± 12,110,104 ± 7.4,148,93 ± 19,102 ± 19,175.4 ± 0.91
CCCCCCOC(=O)N=C(N)c1ccc(NCc2nc3cc(C(=O)N(CCC(=O)OCC)c4ccccn4)ccc3n2C)cc1.CS(=O)(=O)O [Dabigatran etexilate mesylate],98.8 ± 8.5,126,81.5 ± 8.2,99.4,106 ± 23,94.6,98.4 ± 9,63.2 ± 3.8,104 ± 5.8
CCOc1cc(C(CS(C)(=O)=O)N2C(=O)c3cccc(NC(C)=O)c3C2=O)ccc1OC (stereo unspecified),161 ± 13,149,112.6 ± 0.15,121,150 ± 16,135,117 ± 13,118 ± 7.6,140 ± 16
CC1(C)SC2C(NC(=O)C(NC(=O)N3CCN(S(C)(=O)=O)C3=O)c3ccccc3)C(=O)N2C1C(=O)O.[Na] (stereo unspecified) [Mezlocillin Sodium],143 ± 62,142,104 ± 10,102,89.7 ± 3.6,123,105 ± 1.2,107 ± 20,103 ± 9.4
COc1cc(OC)c(C(=O)CCCN2CCCC2)c(OC)c1.Cl [Buflomedil HCl],95.4 ± 3.3,131,95.6 ± 15,94.4,86.6 ± 2.6,122,92.5 ± 16,117 ± 28,134 ± 2.4
CC(=O)SC1CC2=CC(=O)CCC2(C)C2CCC3(C)C(CCC34CCC(=O)O4)C12 (stereo unspecified) [Spironolactone],109 ± 2.6,114,73.8 ± 9.1,110,75.9 ± 6.1,64.2,79.7 ± 14,88.8 ± 8.7,113 ± 10
Cc1c(N(C)C)c(=O)n(-c2ccccc2)n1C [Amidopyrine],99.1 ± 16,118,94.5 ± 19,93.2,76.33 ± 0.62,97.5,97.8 ± 7.1,117 ± 37,122 ± 8.5

SMILES,cell viability (HCI01),cell viability (HCI03),cell viability (HCI09),cell viability (HCI11),cell viability (HCI13),cell viability (HCI16),cell viability (UCD52),cell viability (WHIM2),cell viability (WHIM30)
CCc1nc(N)nc(N)c1-c1ccc(Cl)cc1 [Pyrimethamine],111 ± 6.4,129,81.6 ± 8.9,121,105 ± 12,109,75.2 ± 2.4,119 ± 4.7,104 ± 1.9
O=C(O)COCCN1CCN(C(c2ccccc2)c2ccc(Cl)cc2)CC1 (stereo unspecified) [Cetirizine],108 ± 5.1,95.2,97.2 ± 2.1,93.5,108 ± 2.5,74.6,92.6 ± 3.8,94.8 ± 4.7,128 ± 9.9
CC(C)(OCc1nn(Cc2ccccc2)c2ccccc12)C(=O)O [Bindarit],86.5 ± 68,133,95.7 ± 2.3,86.6,136 ± 0.14,117,83.1 ± 3.1,110 ± 19,149 ± 27
OCCN(CCO)c1nc(N2CCCCC2)c2nc(N(CCO)CCO)nc(N3CCCCC3)c2n1 [Dipyridamole],90.2 ± 14,116,87.4 ± 23,105,96.2 ± 6.1,150,89.6 ± 3.4,112 ± 34,142 ± 12
Nc1ccc(S(=O)(=O)Nc2nccs2)cc1 [Sulfathiazole],102 ± 30,140,93.4 ± 7.8,84.5,197 ± 28,116,96.5 ± 11,98.2 ± 6.3,110 ± 8.6
Cc1cn(C2CC(N=[N+]=[N-])C(CO)O2)c(=O)[nH]c1=O (stereo unspecified) [Zidovudine],104 ± 3.4,160,116 ± 1.2,101,124 ± 7.2,143,123 ± 16,98.22 ± 0.63,144 ± 7.7
O=C(O)c1cc(-c2ccccc2)nc2ccccc12 [Cinchophen],157 ± 2.4,125,104 ± 7.1,107,111 ± 1.3,124,120 ± 4.4,138 ± 6.4,139 ± 28
CNC(C)C1CCC(N)C(OC2C(N)CC(N)C(OC3OCC(C)(O)C(NC)C3O)C2O)O1.O=S(=O)(O)O (stereo unspecified) [Gentamycin Sulfate],119 ± 8.9,90.7,100 ± 26,101,94.4 ± 9.3,97,94.8 ± 20,72.4 ± 2,116 ± 21
COC(=O)C1=C(C#N)NC(C)=C(C(=O)OC(C)C)C1c1cccc([N+](=O)[O-])c1 (stereo unspecified) [Nilvadipine],112 ± 8.1,125,77 ± 4.5,85.7,138 ± 29,101,70.2 ± 1.1,116 ± 12,83.4 ± 10
COc1ccc2c(c1OC)C(=O)OC2C1c2c(cc3c(c2OC)OCO3)CCN1C.Cl (stereo unspecified) [Noscapine HCl],127 ± 6.7,114,127 ± 49,117,101 ± 6.3,117,93.7 ± 5,111 ± 18,139.5 ± 0.58
O=C(O)c1cccnc1Nc1cccc(C(F)(F)F)c1 [Niflumic acid],135 ± 48,149,58.9 ± 21,68.8,125 ± 2.6,130,75.3 ± 5.3,105 ± 14,122 ± 2
Nc1ccn(C2OC(CO)C(O)C2O)c(=O)n1 (stereo unspecified) [Cytidine],101 ± 36,131,98.9 ± 9.3,105,87.1 ± 7,122,92.5 ± 19,108 ± 18,146 ± 29
CCCNCC(O)COc1ccccc1C(=O)CCc1ccccc1.Cl (stereo unspecified) [Propafenone HCl],90.3 ± 6.7,119,96 ± 14,87.2,95.3 ± 7,101,76.9 ± 7.8,86.9 ± 20,115 ± 6.6
COc1ccc(C(=O)c2ccccc2)c(O)c1 [Oxybenzone],120 ± 26,141,111 ± 15,109,103 ± 8.8,128,117 ± 11,125 ± 6.8,137 ± 22
O=C(C1CCCCC1)N1CC(=O)N2CCc3ccccc3C2C1 (stereo unspecified) [Praziquantel],99.2 ± 15,132,94.6 ± 5.6,93.1,134 ± 17,112,96.7 ± 4.2,94 ± 20,114 ± 7.9
CC1=NN(c2ccccc2)C(=O)C1 [Edaravone],80.8 ± 11,108,91.7 ± 13,100,99.37 ± 0.89,113,87.9 ± 16,83.1 ± 24,130 ± 10
O=C1Nc2ccc(Cl)cc2C(C#CC2CC2)(C(F)(F)F)O1 (stereo unspecified) [Efavirenz],114 ± 16,85.9,68.9 ± 7.4,99.8,82.9 ± 7.3,108,69.5 ± 1.9,69.6 ± 46,82.3 ± 17
O=C1CCc2ccc(OCCCCN3CCN(c4cccc(Cl)c4Cl)CC3)cc2N1 [Aripiprazole],105 ± 16,127,73.6 ± 6.5,82,73.33 ± 0.076,127,73.9 ± 8.9,104 ± 6.5,122 ± 3.3
O=C1C(CCC(O)c2ccc(F)cc2)C(c2ccc(O)cc2)N1c1ccc(F)cc1 (stereo unspecified) [Ezetimibe],109 ± 6.1,102,86.6 ± 20,92.5,121 ± 3.4,97.3,81.4 ± 3.2,96 ± 5.4,100 ± 5.3
